Source: PubChem BioAssay (NCATS)
Inconclusive results are not listed. Calls of active or inactive are those of the source. Calls come from the whole dose curve; as a rule, active = well fitted curve in either direction with a large enough effect (not every such curve was filed as active); inconclusive = small, poorly fitted or top-dose-only effect, or another doubt; inactive = flat fitted curve, though single readings scatter.

test: AP1 Signaling Pathway (AID 357); settings: ME-180 AP-1-bla reporter, EGF-induced, beta-lactamase ratio, 5 h; at 17.2 µM (top of the series) unless noted
In short: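 ME-180 cells with beta-lactamase reporter under AP-1 response element, stimulated with EC50 EGF; compounds tested in titration series, 5 h at 37 °C. CCF4 substrate added 2.5 h at room temperature; 460/530 nm emission ratio gave %activity and AC50.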
% is set by controls: 0 for no effect and ±100 for the full control effect.

Activity change, negative = inhibition, inactive:
O=C(NCCCNCc1ccccc1)/C(=N\O)c1ccccc1 -2.86%
COc1cc(/C=N/n2nnnc2N)ccc1O -2.54%
C(=N\n1cnnc1)/c1cccc(Oc2ccccc2)c1 -3.86%
COc1ccc(CCNC(=O)c2ccc(=O)[nH]n2)cc1OC -1.15%
COc1ccc(OC)c(C2C(C#N)=C(N)Oc3cc(C)n(Cc4ccccn4)c(=O)c32)c1 (stereo not given) 1.88%
COc1ccc(-n2ncc3c(Nc4cccc(C)c4)ncnc32)cc1 1.56%
COc1cccc(NC(=O)CSC2=C(C#N)C(c3ccco3)C3=C(CCCC3=O)N2)c1 (stereo not given) -18.7%
Cc1cc(=O)oc(C)c1C(=O)N1CCN(C)CC1 5.91%
c1ccc(SCc2nc3ccccc3[nH]2)nc1 -0.127%
CCOC(=O)c1[nH]c2ccccc2c1N=CN(CC)CC 9.2%
CC(=O)c1c(N)nc2n(c1=O)CCCCC2 -12.6%
COc1ccc(OC)c(N=C(C)C2=C(O)COC2=O)c1 -4.74%
O=C(COc1ccc(Cl)cc1)Nc1ccccc1CO 6.8%
O=C(c1coc(=O)c(Br)c1)N1CCCc2ccccc21 11.9%
CCN(CC)C(=O)CN(C#N)c1nc(NC(C)C)nc(NC(C)C)n1 4.86%
Nc1nonc1-c1noc(N2CCOCC2)n1 4.65%
CCCOc1cccc(C2/C(=C(/O)c3ccc(F)cc3)C(=O)C(=O)N2CCN(C)C)c1 (stereo not given) 3.27%
Cc1ccc(Cn2ncc3c(N4CCOCC4)ncnc32)cc1 -2.95%
CCOC(=O)C1=C(c2ccccc2)NC(SCC(=O)Nc2ccccc2C)=C(C#N)C1c1ccco1 (stereo not given) -1.47%
CCSc1nc(N)c2c3c(sc2n1)CCC3 -12.5%
CCCSc1nc(O)c(C2OC(=O)c3c2ccc(OC)c3OC)c(=O)n1C (stereo not given) 17.4%
C=C(C)CN1CCN(c2c(CCC#N)c(C)c(C#N)c3nc4ccccc4n23)CC1 6.83%
c1ccc(CN2CCN(c3nc(-c4ccccn4)nc4ccccc34)CC2)cc1 14.9%
CCOc1nnnc2c1sc1nc(N3CCOCC3)c3c(c12)CC(C)(C)OC3 -7.69%
CC(=O)Oc1ccccc1C1OC(=O)c2ccccc2N1C(C)=O (stereo not given) 14.3%
Cc1c(C)[n+](=O)c2c(n1[O-])CCC2 0.615%
O=C(c1ccc(N2C(=O)C3CC=C(Cl)CC3C2=O)cc1)N1CCCCC1 (stereo not given) -18.4%
Cc1cccc(N)c1SC1CCCCC1O (stereo not given) -3.66%
CCC(c1c(C)n(C)n(-c2ccccc2)c1=O)c1c(C)n(C)n(-c2ccccc2)c1=O 6.29%
Cc1[nH]nc(-c2ccc(O)cc2O)c1Oc1ccccc1 -8.71%
Nc1nnnn1CC(=O)OCc1cccc(Br)c1 -12.9%
CC(C)OC(=O)CCNc1n[nH]c(=O)[nH]c1=O 5.78%
Cc1ccc(-c2ccccc2NC(=O)C2C3C=CC(C3)C2C(=O)O)o1 (stereo not given) -3.25%
Clc1cccc(-c2nn3c(COc4ccccc4)nnc3s2)c1 6.46%
CCC(=O)Nc1ccc(-c2nnc(-c3ccccc3)o2)cc1 0.816%
CCn1nnc(C(=O)O)c1C(=O)O 3.44%
NC(=O)/C(=N\O)c1ccccc1 -4.98%
Cc1nn(C)cc1/C=N/O 10.9%
CCOC(=O)CSc1nc2sc3c(c2c(=O)[nH]1)CC(C)(C)OC3 6.27%
O=C1CC(NCc2ccncc2)C(=O)N1c1ccc(Cl)cc1 (stereo not given) -15.8%
